From PubChem BioAssay (NCATS)
Unmarked numbers belong to inactive results. Calls come from the whole dose curve; as a rule, active = well fitted inhibition curve with a large enough effect; inconclusive = small, poorly fitted or top-dose-only effect; inactive = flat fitted curve, though single readings scatter.

Tested on: Nanoluciferase (engineered Oplophorus gracilirostris luciferase)
Test: Primary Nanoluciferase (NLuc) qHTS assay for identification of artifact compounds. (AID 1845222);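 note: NLuc secreted into diluted conditioned medium of S16 cells; 0% = DMSO and -100% = no enzyme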
Details: NLuc-conditioned medium, Nano-Glo luminescence, 5 min; series mostly up to 54.1 µM; activity, negative = inhibition: at the top concentration
How it was run: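 Using secreted nanoluciferase in S16 culture medium (0.22 um filtered, 1:55 dilution), compounds were preincubated 15 min at RT. Signal was generated with Nano-Glo reagent (1:100) over 5 min.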

Row | Compound | activity, negative = inhibition
1 | O=C(OC[C@H]1O[C@@H](Oc2ccccc2COC(=O)C2(O)C=CCCC2O)[C@H](O)[C@@H](O)[C@@H]1O)c1ccccc1 (some centres undefined) | -6% [at 25.7 µM]
2 | CNC(C)C(=O)NC(C(=O)N1CCCC1C(=O)Nc1cccc2ncccc12)C(C)C (centres undefined) | 1.36%
3 | CC1(C)CC[C@]2(C(=O)O[C@@H]3O[C@H](CO[C@@H]4O[C@H](CO)[C@@H](O)[C@H](O)[C@H]4O)[C@@H](O)[C@H](O[C@@H]4O[C@H](CO)[C@@H](O)[C@H](O)[C@H]4O)[C@H]3O)CC[C@]3(C)C(=CCC4[C@@]5(C)CC[C@H](O[C@@H]6OC[C@@H](O)[C@H](O)[C@H]6O)[C@@](C)(C(=O)O)C5CC[C@]43C)[C@@H]2C1 (some centres undefined) | 1.63% [at 11.6 µM]
4 | O=C(O)CC/C=C\C[C@H]1CO[C@@H](c2ccccc2Cl)O[C@H]1c1ccccc1O | -9.82%
